In PubChem BioAssay AID588591 (National Center for Advancing Translational Sciences (NCATS), 2011) one finds Potency data, which are given here for 97 compounds.

About 4,700 (1.2%) of roughly 390,000 compounds were called active. Entries that show only a call come without a potency. About 4% were inconclusive and are not listed. Calls follow the shape of the dose curve; as a rule, active = well fitted inhibition curve with a large enough effect; inconclusive = small, poorly fitted or top-dose-only effect, or another doubt; inactive = no such curve, though single readings can be large or run the other way. Many of the other results were omitted from the sample, so actives are more common in it than they were.
Potency is read from the fitted curve at half-maximal effect.

The target in the assay is DNA polymerase eta (Homo sapiens) (UniProt Q9Y253). Description: qHTS for Inhibitors of Polymerase Eta. The following applies: recombinant Pol eta, fluorescent DNA replication assay; series mostly up to 114 µM. In outline: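 Pol eta at 10 nM preincubated with compounds 15 min at room temperature; reaction started with fluorescent substrate (50 nM final) and read kinetically at 0 and 10 min.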
Sequence of DNA polymerase eta (Homo sapiens) (Q9Y253 whole entry, looked up): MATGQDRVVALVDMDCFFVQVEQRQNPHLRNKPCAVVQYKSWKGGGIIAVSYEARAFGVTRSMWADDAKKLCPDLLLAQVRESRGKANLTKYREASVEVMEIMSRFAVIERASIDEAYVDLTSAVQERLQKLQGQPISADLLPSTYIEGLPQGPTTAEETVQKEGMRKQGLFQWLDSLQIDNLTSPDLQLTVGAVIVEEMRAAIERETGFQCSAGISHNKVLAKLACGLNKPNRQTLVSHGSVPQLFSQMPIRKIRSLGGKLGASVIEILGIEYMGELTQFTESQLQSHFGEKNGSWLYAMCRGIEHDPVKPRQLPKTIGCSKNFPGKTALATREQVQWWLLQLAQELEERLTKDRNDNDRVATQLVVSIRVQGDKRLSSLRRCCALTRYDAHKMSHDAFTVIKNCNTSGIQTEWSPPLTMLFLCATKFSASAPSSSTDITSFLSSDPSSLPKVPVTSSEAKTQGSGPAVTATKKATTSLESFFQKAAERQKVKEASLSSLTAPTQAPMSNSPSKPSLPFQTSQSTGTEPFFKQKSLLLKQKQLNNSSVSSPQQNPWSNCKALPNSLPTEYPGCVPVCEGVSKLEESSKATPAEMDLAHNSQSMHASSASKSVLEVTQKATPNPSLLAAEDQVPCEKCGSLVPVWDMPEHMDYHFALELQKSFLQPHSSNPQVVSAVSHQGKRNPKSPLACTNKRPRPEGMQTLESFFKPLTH
A general note: In qHTS, concentration-response curves come from the screen itself.
Consider `Cc1ccccc1-c1nc(SCC(=O)N(C)c2ccccc2)c2c(=O)n(C)c(=O)n(C)c2n1`, for which the Potency result is “inactive”.

Consider `Cc1ccc(C(=O)Nc2cc3c(cc2N2CCCC2)n(C)c(=O)c(=O)n3C)cc1`, for which the Potency result was “inactive”.

As to `COc1cccc(-n2c(=O)c3c(C)c(C(=O)N(C)C)sc3n(Cc3cccc(C)c3)c2=O)c1`, the Potency result is “inactive”.

In the case of `CCCCc1nn2c(=O)cc(COC(=O)c3cccc(NC(=O)COc4ccccc4)c3)nc2s1`, the Potency entry is “inactive”.

Turning to `Cc1nc2nc(SCC(=O)N(Cc3ccccc3)C(C)C)nn2c(C)c1Cc1ccccc1Cl`, the Potency entry is “inactive”.

As to `Cc1cc(OC(C)C(=O)Nc2ccc(S(=O)(=O)Nc3onc(C)c3C)cc2)cc(C)c1Cl` (configuration not stated), the Potency result is “inactive”.

Turning to `Cc1cccc(C(=O)NC(=S)N2CCN(c3ccc([N+](=O)[O-])cc3)CC2)c1`, the Potency entry was “inactive”.

`Cc1nc2nc(SCC(=O)NC3CCC(C)CC3)nn2c(C)c1Cc1ccccc1Cl` (configuration not stated): the Potency result is “inactive”.

As for `COc1ccccc1CNCc1ccc(C(=O)O)s1`, the Potency result was “inactive”.

As for `CCCCN1CC(c2nc3ccccc3n2CCCCOc2ccc(C)cc2C)CC1=O` (configuration not stated), the Potency result was “inactive”.

Turning to `COc1ccc(C)cc1NC(=O)c1[nH]c(C)c(C(C)=O)c1C`, the Potency result is “inactive”.

For the compound `CCOc1cccc(CNC(=O)c2ccc(N3CCCC3)c(NC(=O)Nc3ccccc3CC)c2)c1`, the Potency entry is “inactive”.

As to `Cn1nc(-c2ccccc2)c(-c2ccccc2)c(C(=O)Nc2ccc(S(N)(=O)=O)cc2)c1=O`, the Potency result is “inactive”.

For `CCN1CCN(C(c2ccc(C)cc2)c2c(O)cc(C)n(Cc3ccco3)c2=O)CC1` (configuration not stated), the Potency result is “inactive”.

As to `O=c1cc(CSc2ncn[nH]2)[nH]c2ccc(F)cc12`, the Potency result was “inactive”.

Regarding `CC(Oc1ccccc1)C(=O)NN1Cc2ccccc2C1=N` (configuration not stated), the Potency result is “inactive”.

Regarding `O=C(O)CCC(=O)N(Cc1cccs1)Cc1cccs1`, the Potency is 20 µM (active).

Regarding `COc1cccc(N2CC(NC(=O)/C=C\c3ccccc3)CC2=O)c1` (configuration not stated), the Potency entry was “inactive”.

For `COc1ccc2c(c1)Cc1sc(NC(=O)c3ccccc3Br)nc1-2`, the Potency result is “inactive”.

In the case of `COCCNc1ncnc2c1c(-c1ccccc1)cn2-c1ccc(C)c(Cl)c1`, the Potency entry is “inactive”.

With `COc1ccc(CCNC(=O)c2cc3cccc4c3n2CC(C)S4)c(OC)c1OC` (configuration not stated), the Potency result is “inactive”.

Consider `Cc1ccc(S(=O)(=O)n2nc(C)c(S(=O)(=O)N3CCCCCC3)c2C)cc1`, for which the Potency result is “inactive”.

`CCOC(=O)C1=C(c2ccc(OC)cc2)C(=O)c2ccccc2C1=O`: the Potency was 89.1 µM (active).

For `Cc1ccc2nc(N3C(=O)C(O)=C(C(=O)c4ccco4)C3c3cccc(O)c3)sc2c1` (configuration not stated), the Potency is 50.1 µM (active).

`Cc1ccc(S(=O)(=O)Nc2nc(N)n(-c3ccccc3)n2)cc1`: the Potency result is “inactive”.

With `O=C(NCc1ccco1)c1sc2cccc(F)c2c1Cl`, the Potency result is “inactive”.

With `Cc1csc2nc(COC(=O)c3ccccc3NC(=O)c3ccccc3Cl)cc(=O)n12`, the Potency entry is “inactive”.

For `COc1ccc(NC(=O)CSC2=Nc3ccccc3C3=NC(CC(=O)NCc4ccccc4OC)C(=O)N23)cc1Cl` (configuration not stated), the Potency result was “inactive”.

For the compound `COc1ccc(S(=O)(=O)/N=C2\C=C(NS(=O)(=O)c3ccccc3)C(=O)c3ccccc32)cc1`, the Potency was 22.4 µM (active).

With `CCc1ccccc1NC(=O)Cn1c(=O)n(CC2CCC(C(=O)NCCc3ccccc3)CC2)c(=O)c2ccccc21` (configuration not stated), the Potency result was “inactive”.

On to `O=C(Nc1cc(C(F)(F)F)ccc1Cl)c1cc2nc(-c3ccc4c(c3)OCO4)cc(C(F)(F)F)n2n1`, for which the Potency result was “inactive”.

As for `COc1cc(NS(=O)(=O)c2ccc3c(c2)OCC(C(=O)N2CCCC2)O3)cc(OC)c1` (configuration not stated), the Potency result was “inactive”.

With `Cc1ccc2cc(/C=N/Nc3ccc(C(=O)O)cc3)c(Cl)nc2c1`, the Potency is 50.1 µM (active).

For the compound `Cc1ccc(NC(=O)CSc2nc3c([nH]c4ccccc43)c(=O)n2-c2ccccc2)cc1Cl`, the Potency result is “inactive”.

With `COc1ccc(Cl)cc1-n1c(CCC(=O)O)ccc1-c1ccc(C)cc1`, the Potency entry is “inactive”.

`Cc1c(CC(=O)N2CCN(C(=O)C3COc4ccccc4O3)CC2)c(=O)oc2c(O)c(O)ccc12` (configuration not stated): the Potency was 2 µM (active).

Turning to `C=CCOC(=O)C1=C(C)NC(SCC(=O)OCC)=C(C#N)C1c1ccc(C)cc1` (configuration not stated), the Potency was 17.8 µM (active).

For `CCC(=O)N1c2ccccc2CC1C(=O)N1CCN(c2ccccc2F)CC1` (configuration not stated), the Potency entry was “inactive”.

With `O=C1/C(=C\c2ccc([N+](=O)[O-])cc2)CS(=O)(=O)C/C1=C/c1ccc([N+](=O)[O-])cc1`, the Potency is 15.8 µM (active).

For the compound `COc1ccccc1NC(=O)C(=O)c1cc(C)n(-c2ccccc2F)c1C`, the Potency entry is “inactive”.

In the case of `C=CC1=C(C(=O)O)N2C(=O)[C@@H](NC(=O)/C(=N\OCC(=O)O)c3csc(N)n3)[C@H]2SC1`, the Potency was 7.08 µM (active).

With `COc1cccc(C(c2c(O)cc(C)n(Cc3ccco3)c2=O)N2CCN(c3ccccc3)CC2)c1` (configuration not stated), the Potency result is “inactive”.

Regarding `O=C(C1=C(O)C(=O)N(c2ncccn2)C1c1cccs1)c1ccco1` (configuration not stated), the Potency is 79.4 µM (active).

Turning to `O=C(CSCc1cnn(-c2ccccc2)c1-n1cccc1)NCc1ccc(Cl)cc1`, the Potency result was “inactive”.

Turning to `Cc1ccc(C)c2c1cc(C)c1nnc(SCC(=O)Nc3cccc(C(=O)O)c3)n12`, the Potency entry was “inactive”.

`CCc1ccc(-n2nc(C)c3c(C)cc(=O)n(CC(=O)Nc4ccc(F)cc4C)c32)cc1`: the Potency result is “inactive”.

Consider `COc1ccccc1C(=O)N/C(=C/c1ccco1)C(=O)Nc1ccc(C(=O)O)cc1`, for which the Potency is 17.8 µM (active).

Regarding `O=C(CSc1ncc(S(=O)(=O)c2ccc(Br)cc2)c(=O)[nH]1)Nc1ccc2c(c1)OCCO2`, the Potency entry is “inactive”.

With `CCSc1nnc2c(n1)OC(c1ccc(OCC(=O)O)cc1)Nc1ccccc1-2` (configuration not stated), the Potency entry is “inactive”.

On to `O=C(Nc1ccc2nc(SCC(=O)N3CCCc4ccccc43)sc2c1)c1ccc(F)cc1`, for which the Potency entry is “inactive”.

In the case of `COC(=O)c1ccccc1NS(=O)(=O)c1ccc2c(c1)CCCN2C(C)=O`, the Potency entry was “inactive”.

With `Cc1cccc(N2CCN(c3ccc(C(N)=O)cc3[N+](=O)[O-])CC2)c1C`, the Potency entry was “inactive”.

Consider `Cc1ccc(Nc2c(-c3ccc(C)cc3)nc3cnccn23)cc1`, for which the Potency result was “inactive”.

For the compound `COc1ccc(CNc2nc(-c3ccc(Cl)cc3)nn2C(=O)c2ccccc2)cc1`, the Potency entry was “inactive”.

`COc1ccc(-c2ccnc(SCC(=O)N3CCOCC3)n2)cc1`: the Potency result is “inactive”.

As to `O=C(CSCc1ccc([N+](=O)[O-])cc1)NCCSCc1ccccc1`, the Potency entry was “inactive”.

Consider `COCCN(CCOC)S(=O)(=O)c1ccc(C(=O)Nc2nc3c(s2)CCc2ccccc2-3)cc1`, for which the Potency entry is “inactive”.

Take `COCOc1cc(O)c(C(=O)/C=C/c2ccc(OCOC)c(OCOC)c2)c(OCOC)c1`: the Potency result was “inactive”.

For `COc1ccc(-c2nc3ccc(C(=O)NCc4ccc(C)cc4)cc3nc2-c2ccc(OC)cc2)cc1`, the Potency entry is “inactive”.

On to `CC(=O)c1ccc(S(=O)(=O)N2CCC(Oc3ccc(-n4cnnn4)cc3)CC2)cc1`, for which the Potency entry was “inactive”.

Regarding `CCOc1cccc(CC(=O)N2CCc3c([nH]c4ccccc34)C2c2ccc(F)cc2)c1OCC` (configuration not stated), the Potency result is “inactive”.

As to `O=C(CCCOc1ccccc1)Nc1cccc(C(=O)O)c1`, the Potency entry was “inactive”.

For `COc1cc(Nc2nc(-c3ccc(OC)c(OC)c3)nc3ccccc23)cc(OC)c1`, the Potency entry is “inactive”.

Turning to `CCc1ccc(NC(=O)c2sc3nc4c(cc3c2N)CN(CC)CC4)cc1`, the Potency result is “inactive”.

As for `COc1ccc(Cl)cc1NC(=O)CN(C)Cc1ccc(OC)c(OC)c1`, the Potency result was “inactive”.

As to `Cc1cccc2nc(-c3ccc(Cl)s3)c(Nc3ccc4c(c3)OCCO4)n12`, the Potency result was “inactive”.

Regarding `CCOC(=O)c1ccc(NC(=O)CCS(=O)(=O)c2ccc3c(c2)oc(=O)n3C)cc1`, the Potency entry was “inactive”.

Consider `Cc1ccc(-n2ncc3c(=O)n(Cc4cccc(C(F)(F)F)c4)cnc32)cc1C`, for which the Potency result was “inactive”.

Regarding `O=C(NCc1ccco1)c1cnn2c(C(F)(F)F)cc(-c3ccco3)nc12`, the Potency entry is “inactive”.

Turning to `OC[C@H]1O[C@@H](n2cnc3c(N[C@H]4CC5CCC4C5)ncnc32)[C@H](O)[C@@H]1O` (some centres not stated), the Potency entry is “inactive”.

Turning to `COc1ccc(OCC(=O)Nc2cccc(C(=O)OCc3cc(=O)n4nc(C)sc4n3)c2)cc1`, the Potency entry was “inactive”.

In the case of `CCc1ccc2ncc3c(-c4ccc(C)cc4)nn(CC(=O)NCc4ccccc4)c3c2c1`, the Potency entry is “inactive”.

As for `CCOc1ccc(S(=O)(=O)N2CCC(C(=O)NCc3ccccn3)CC2)cc1Cl`, the Potency entry was “inactive”.

For `Cc1c(Cl)cccc1NC(=O)N1CCN(C(=O)c2nsc3ccccc23)CC1`, the Potency entry is “inactive”.

Turning to `CC(C)(C)C1C/C(=C/c2ccco2)C(=O)/C(=C/c2ccco2)C1` (configuration not stated), the Potency was 28.2 µM (active).

Consider `CCN(CCCNC(=O)c1cc2c(=O)n(CC)c3ccccc3c2s1)Cc1ccccc1`, for which the Potency entry was “inactive”.

Regarding `Cc1cc(/C=C2/C(=N)N3C(=NC2=O)SN=C3S(C)(=O)=O)c(C)n1-c1ccccc1`, the Potency is 44.7 µM (active).

On to `CCN(CC)S(=O)(=O)c1ccc2c(c1)nc(CN(C)C(=O)Nc1ccc(Cl)cc1)n2C`, for which the Potency result was “inactive”.

Consider `COc1ccc(C(=O)Nc2onc3c2CCCC3)cc1`, for which the Potency entry is “inactive”.

Turning to `O=C(COC(=O)CSc1ccccc1)Nc1ccc(F)cc1F`, the Potency result is “inactive”.

`COC(=O)C1=C(C)NC2=C(C(=O)c3ccccc32)C1c1ccc(-c2ccc(C(=O)O)cc2)o1` (configuration not stated): the Potency is 31.6 µM (active).

Take `CCCOc1ccc(C2c3c(-c4ccccc4O)n[nH]c3C(=O)N2Cc2cccnc2)cc1` (configuration not stated): the Potency result is “inactive”.

As for `CN(c1ccccc1)S(=O)(=O)c1ccc(Cl)c(C(=O)OCC(=O)N2CCOCC2)c1`, the Potency result is “inactive”.

For the compound `CCOc1ccc(Nc2nc(Cc3nnc(SCC(=O)NC4CCCC4)n3C)cs2)cc1`, the Potency result was “inactive”.

Regarding `COc1ccc(S(=O)(=O)NC(C)c2ccccc2)cc1C(=O)N1CCCCC1` (configuration not stated), the Potency result is “inactive”.

Regarding `Cc1ccc(CNC(=O)CSC2=Nc3ccccc3C3=NC(C)C(=O)N23)cc1` (configuration not stated), the Potency result is “inactive”.

For `COc1c(O)cc2oc(-c3ccc(O)c(O)c3)cc(=O)c2c1O`, the Potency is 3.55 µM (active).

For `Cc1cc(C)c2nc(-c3cccnc3)cc(C(=O)Nc3ccc(S(=O)(=O)Nc4onc(C)c4C)cc3)c2c1`, the Potency was 44.7 µM (active).

Consider `O=C1CSC(=S)N1/N=C/c1ccc(O)c([N+](=O)[O-])c1`, for which the Potency was 6.31 µM (active).

Regarding `COc1ccc(SCc2cc(=O)c3ccc(C)c(C)c3[nH]2)cc1`, the Potency result is “inactive”.

For `COc1cccc2c(C)c(C(=O)O)[nH]c12`, the Potency was 12.6 µM (active).

Take `CCN(CC)CCCC(C)n1c2nc(=O)[nH]c(=O)c-2nc2cc(Cl)ccc21` (configuration not stated): the Potency was 31.6 µM (active).

`CCOc1ccc(N(CC)S(=O)(=O)N2CCCC(C(=O)NCc3ccc(Cl)cc3)C2)cc1` (configuration not stated): the Potency entry was “inactive”.

Consider `C=CCSc1nnc(N2C(=O)C(O)=C(C(=O)c3ccco3)C2c2ccc(F)cc2)s1` (configuration not stated), for which the Potency result is “inactive”.

Consider `O=C(CN1CCCCCC1)Nc1ccc(Br)cc1[N+](=O)[O-]`, for which the Potency entry was “inactive”.

`COc1ccc(CCNS(=O)(=O)c2cc(-c3cc(C)no3)ccc2C)cc1OC`: the Potency entry was “inactive”.

Regarding `C#CCOCCOCCOCCNc1nc(N2CCN(C(=O)CCCCCCCCCCNC(=O)[C@H](CCCCN)n3cc(C)nn3)CC2)nc(N2CCN(C(=O)CCCCCCCCCCNC(=O)[C@H](CO)n3cc(CCCSC)nn3)CC2)n1`, the Potency was 89.1 µM (active).
